Hits are enriched below; roughly 1.3% of the tested compounds scored in any of these assays.
PREPL inhibitor = PREPL enzyme inhibitors, primary screen, biochemical, fluorescence polarization; Prolyl endopeptidase-like (Homo sapiens), Q4J6C6; recombinant PREPL, fluorescence polarization activity-based probe; inhibition, % at 5.96 µM; actives 0.68% (n = 320,000); AID 2751, 2010;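 also: 0% = enzyme with DMSO and 100% = wells lacking enzyme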
LYPLA1 inh = LYPLA1 inhibitors, primary screen, counter-screen for PME1 inhibitor project, biochemical, fluorescence polarization, FP-Rh probe ABPP; recombinant LYPLA1; Acyl-protein thioesterase 1 (Homo sapiens), O75608; actives 0.16% (n = 320,000); inhibition, % at 5.9 µM;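 active = inhibition above the mean of all tested compounds plus 3 SD, set per campaign, cut at about 14% in these data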;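 also: inhibitors block serine hydrolase probe labeling of LYPLA1 so polarization falls; 0% = enzyme with DMSO and 100% = wells lacking LYPLA1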
Target sequence (O75608 whole entry, looked up): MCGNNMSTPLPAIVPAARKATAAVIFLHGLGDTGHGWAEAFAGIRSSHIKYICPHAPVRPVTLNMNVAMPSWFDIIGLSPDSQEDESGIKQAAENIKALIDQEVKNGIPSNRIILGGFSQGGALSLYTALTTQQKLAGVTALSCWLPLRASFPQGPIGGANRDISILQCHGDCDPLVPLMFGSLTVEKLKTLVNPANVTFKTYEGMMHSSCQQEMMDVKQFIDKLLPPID
Fam108B counter = mouse Fam108B serine hydrolase inhibitors, primary screen, counter-screen for RBBP9 inhibitor project, biochemical, fluorescence polarization; recombinant Fam108B, FP-Rh probe fluorescence polarization; inhibition, % at 9.51 µM; actives 0.33% (n = 300,000); AID 1947, 2009;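 active = inhibition above the screen mean inhibition plus 3 SD, computed separately per campaign, cut at about 18% in these data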;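 also: inhibitors lower polarization as less probe binds the enzyme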
LYPLA2 counter = LYPLA2 inhibitors, primary screen, counter-screen for PME1 inhibitor project, biochemical, fluorescence polarization, FP-Rh probe ABPP | actives 0.38% (n = 320,000) | inhibition, % at 5.9 µM | Acyl-protein thioesterase 2 (Homo sapiens), O95372 | recombinant LYPLA2;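 active = inhibition above the screen-wide mean plus 3 SD, limit set per campaign, cut at about 26% in these data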;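 also: 0% = LYPLA2 with DMSO and 100% = wells lacking LYPLA2 enzyme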
Target sequence (O95372 whole entry, looked up): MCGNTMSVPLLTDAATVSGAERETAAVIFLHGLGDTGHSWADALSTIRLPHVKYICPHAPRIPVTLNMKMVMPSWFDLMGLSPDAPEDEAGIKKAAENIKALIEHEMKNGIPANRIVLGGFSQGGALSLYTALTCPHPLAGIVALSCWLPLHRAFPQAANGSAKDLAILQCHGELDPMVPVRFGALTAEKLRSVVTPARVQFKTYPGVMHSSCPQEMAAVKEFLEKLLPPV
PME-1 inh = PME-1 inhibitors via competitive probe labeling, primary screen, biochemical, fluorescence polarization, FP-Rh probe, HTS | Protein phosphatase methylesterase 1 (Homo sapiens), Q9Y570 | recombinant PME-1 | inhibition, % at 5.9 µM | actives 0.53% (n = 320,000);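 active = inhibition above the campaign mean of all compounds plus 3 SD, cut at about 26% in these data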;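 also: competitive labeling of PME-1 active site by serine hydrolase directed probe; 0% = PME-1 with DMSO and 100% = wells lacking PME-1 enzyme; inhibitors block probe labeling so polarization falls and inhibition rises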
Fam108b inh conf = mouse Fam108b serine hydrolase inhibitors, confirmation, counter-screen for RBBP9 inhibitor project, biochemical, fluorescence polarization, triplicate; actives 44% (n = 930); recombinant Fam108b, FP-Rh probe fluorescence polarization; inhibition, % at 9.51 µM; AID 1978, 2009; shares compounds with Fam108B counter;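 active = inhibition above a limit from the primary screen, the mean over all compounds plus 3 SD, cut at about 19% in these data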;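 also: 0% = median of active Fam108b wells and 100% = catalytically dead S170A mutant; inhibitors free the probe so polarization falls as inhibition rises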
Fam108b inh = inhibition of mouse Fam108b by HTS hits, late-stage follow-up, biochemical, gel-based ABPP, soluble recombinant form | fluorophosphonate probe | inhibition, % at 20 µM | actives 44% (n = 260) | shares compounds with Fam108B counter; in the data active = inhibition above about 40%
LYPLA1 conf = LYPLA1 inhibitors, retest, confirmation, counter-screen for PME1 inhibitor project, biochemical, fluorescence polarization, FP-Rh probe ABPP. inhibition, % at 5.9 µM. actives 69% (n = 480). shares compounds with LYPLA1 inh. AID 2233, 2010. recombinant LYPLA1;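 active = mean inhibition across replicates above the hit cutoff set in the primary screen, cut at about 15% in these data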;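 also: loss of FP-Rh probe labeling of LYPLA1 seen as lower polarization; 0% = LYPLA1 with DMSO and 100% = wells lacking LYPLA1 enzyme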
LYPLA2 confirm = LYPLA2 inhibitors, retest, confirmation, counter-screen for PME1 inhibitor project, biochemical, fluorescence polarization, FP-Rh probe ABPP; inhibition, % at 5.9 µM; recombinant LYPLA2; AID 2232, 2010; shares compounds with LYPLA2 counter; actives 72% (n = 1,100);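 active = mean inhibition across replicates above the hit cutoff set in the primary screen, cut at about 26% in these data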;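 also: blocked labeling of the enzyme by serine hydrolase FP-Rh probe lowers polarization; 0% = enzyme with DMSO and 100% = wells lacking LYPLA2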
PREPL confirm = human PREPL enzyme inhibitors, confirmation, biochemical, fluorescence polarization; recombinant PREPL, fluorescence polarization activity probe; actives 67% (n = 2,000); inhibition, % at 5.96 µM; shares compounds with PREPL inhibitor;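 also: 0% = protein with DMSO and 100% = wells lacking protein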
* hit, by the source's call; x = no result given. Rule as the data show it, unless noted: active = inhibition above about 43%; inactive = the rest.

SMILES | PREPL inhibitor | LYPLA1 inh | Fam108B counter | LYPLA2 counter | PME-1 inh | LYPLA1 conf | others
CC(=O)N1CCC2(CC1)C/C(=N\NC(=S)Nc1ccccc1C)c1cc(O)ccc1O2 | 31 | 17* | 0 | 48* | -3 | 29* | LYPLA2 confirm=55*
CC(=O)c1ccc(N2CCN(C(=O)c3cccc(Oc4ccccc4)c3)CC2)cc1 | -32 | 48* | 0 | 67* | 4 | 62*
O=C(O)c1ccc2c(c1)C(=O)N(CCCCCCCN1C(=O)c3ccc(C(=O)O)cc3C1=O)C2=O | 4 | 69* | -2 | 47* | -4 | 73* | LYPLA2 confirm=48*
N=c1ccn2c(n1)OC1C(O)C(CO)OC12 (configuration not stated) | 5 | -4 | -3 | -13 | -3 | x
CCOc1ccc(C2C3=C(Nc4nc(N)[nH]c(=O)c42)c2ccccc2C3=O)cc1 (configuration not stated) | 16 | -2 | 7 | -5 | 4 | x
COc1ccc2c(c1)[nH]c1c(N3CCSCC3)ncnc12 | 9 | 3 | 2 | -6 | 0 | x
Cc1ccc(N=Nc2ccc(O)c3ncccc23)cc1C | 4 | -2 | 1 | -1 | 9 | x
CC(=O)c1sc(NC(=O)C2CCN(C(=O)c3ccccc3C)CC2)nc1-c1ccccc1 | -6 | 25* | 1 | 27* | 10 | 32* | LYPLA2 confirm=14
Cc1ccc(S(=O)(=O)N2CCC(C(=O)OCC(=O)N3CC(C)CC(C)C3)CC2)cc1C (configuration not stated) | 4 | -1 | -3 | 3 | 10 | x
COc1ccc(-n2nc(C(=O)NCC(=O)N3CCN(Cc4ccccc4)CC3)c3ccccc3c2=O)cc1 | -1 | 43* | 3 | 69* | -5 | 47* | LYPLA2 confirm=67*
C=CCSc1nnc(CCCCCN2C(=O)c3cccc4cccc(c34)C2=O)o1 | 9 | 27* | -1 | 10 | -2 | 39*
COc1ccc(C(=O)NC(=S)Nc2ccc(CN3CCOCC3)cc2)cc1Cl | -13 | 22* | -3 | 60* | 2 | 21* | LYPLA2 confirm=46*
COc1ccc(-n2nc(C(=O)NCC(=O)N3CCN(Cc4ccc5c(c4)OCO5)CC3)c3ccccc3c2=O)cc1OC | -6 | 50* | 1 | 74* | -17 | 63* | LYPLA2 confirm=82*
CCCCC(=Nc1ccc(N)cc1)C1=C(O)C(C(=O)OC)C(C)(C)CC1=O (configuration not stated) | 30 | 23* | 13 | 28* | 41* | 3 | LYPLA2 confirm=5
COc1cc(CNc2ccc(O)cc2)cc(Br)c1OCc1ccccc1F | 7 | 18* | 9 | 18 | 42* | -1
c1ccc(-c2nc3ccccc3[nH]2)cc1 | 5 | 2 | 5 | 7 | -3 | x
O=C(NCCNC(=O)c1cc(OCC(F)(F)F)ccc1OCC(F)(F)F)Nc1cccc(C(F)(F)F)c1 | -9 | 33* | 2 | 61* | -5 | 44* | LYPLA2 confirm=50*
CCN1CCN(S(=O)(=O)c2c(C)[nH]c(C)c2C(=O)N2CCCCC2)CC1 | 24 | -1 | 8 | 5 | 2 | x
CC(=O)[C@]1(O)Cc2c(O)c3c(c(O)c2[C@@H](O[C@H]2C[C@H](N)[C@H](O)[C@H](C)O2)C1)C(=O)c1ccccc1C3=O | 66* | 77* | 71* | 74* | 72* | 78* | Fam108b inh conf=73*;Fam108b inh=20;PREPL confirm=85*
Cc1ccc(NC(=O)CCCN2C(=O)/C(=C/C=C/c3ccccc3)SC2=S)cc1 | 5 | -21 | -21 | -28 | -44 | x
COc1cc(OC)cc(C(=O)NNC(=O)CCC(=O)c2cc(C)sc2C)c1 | 3 | x | x | x | x | x
O=C(N/N=C/c1cc([N+](=O)[O-])ccc1O)c1c[nH]c2ccccc12 | 15 | -5 | 10 | -9 | 13 | x
COCCCNc1c2c3c(cccc3[nH]c1=O)C(=O)c1ccccc1-2 | 112* | 105* | 106* | 126* | 124* | 101* | Fam108b inh conf=131*;Fam108b inh=0;LYPLA2 confirm=97*;PREPL confirm=113*
COc1ccc(-c2nc(CC(=O)Nc3cccc(S(=O)(=O)NC4=NCCC4)c3)cs2)cc1 | -8 | 16* | x | 2 | -2 | -1
Cc1oc(-c2ccccc2Cl)nc1CS(=O)CC(=O)NCc1ccc2c(c1)OCO2 (configuration not stated) | -1 | 4 | -2 | 1 | 2 | x
SMILES | PREPL inhibitor | LYPLA1 inh | Fam108B counter | LYPLA2 counter | PME-1 inh | LYPLA1 conf | others
N#Cc1c(N)nc(SCc2ccncc2)c(C#N)c1-c1cccs1 | -6 | 39* | -2 | 42* | 15 | 41* | LYPLA2 confirm=43*
CCCn1nc(C(=O)Nc2cccc(S(=O)(=O)N(C)c3ccccc3)c2)c2ccccc2c1=O | -2 | x | x | x | x | x
COc1cccc(NC(=O)Cn2c3ccc(F)cc3c3nc4n(c(=O)c32)CCCS4)c1 | 11 | -5 | -4 | -7 | 2 | x
COc1cccc(NC(=O)CN2C(=O)CSc3nc(C)cc(C)c32)c1 | -6 | -3 | -3 | 3 | -5 | x
Cc1c(CN(C)C)c2c(n1C)C(=O)c1ccc(Br)cc1-2 | 16 | 2 | 1 | -1 | 9 | x
Cc1ccc(NS(=O)(=O)c2cccc(C(=O)N3CCN(c4ncccn4)CC3)c2)cc1 | 18 | 24* | x | 50* | 31* | -1 | LYPLA2 confirm=2
COc1ccccc1C(=O)NCCC(=O)NNC(=O)Cn1ccc(C(F)(F)F)n1 | 8 | -4 | 0 | -4 | -5 | x
CCCCC1CCC(C(=O)N(C)CC(=O)Nc2cccc(OC)c2)CC1 (configuration not stated) | 3 | -2 | x | 0 | -2 | x
CCOC(=O)CCCSc1nnc(CCCCCN2C(=O)c3cccc4cccc(c34)C2=O)o1 | 7 | 45* | -5 | 20 | -4 | 52*
O=C(NC1CC1)c1c[nH]c2ccc(S(=O)(=O)Nc3cccc(C(F)(F)F)c3)cc2c1=O | -3 | 14* | -2 | -8 | -1 | 6
O=C(O)COn1c(-c2ccccc2)nc2ccc(Cl)cc21 | 7 | 1 | 2 | 3 | -1 | x
CCOc1cc(/C=C2\C(=O)N(c3ccc(C(N)=O)cc3)N=C2C)ccc1OC(=O)c1cccs1 | 58* | 1 | 20* | 15 | 9 | x | Fam108b inh conf=8;PREPL confirm=91*
Cc1cc(C(=O)OCC(=O)NC(C)C)c2ccccc2n1 | 17 | -1 | 10 | 3 | 4 | x

Screening results deposited in PubChem BioAssay by The Scripps Research Institute Molecular Screening Center.
